# This is part of a sample that, as a whole, favours compounds with a hit. Of some 83,000 tested, about 20% had one in any assay.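 Percent growth is the endpoint: 0 to 100 indicates growth inhibition (40 means 60% inhibition), 0 means no net growth, and negative values indicate cell death.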 Calls of active or inactive are those of the source. How the source made its calls: active means growth percent below 10; inactive means the rest.
# How the values were obtained:
# Assay in all cases: NCI-60 one-dose screen, 48 h (100 = growth as untreated, 0 = no growth, -100 = all killed)
# Conditions in all cases: 10 µM unless noted
# NCI-H23 lung = system: NCI-H23 lung
# NCI-H226 lung = system: NCI-H226 lung
# NCI-H322M lung = system: NCI-H322M lung
# HOP-62 NSCLC = system: HOP-62 NSCLC
# NCI-H460 lung = system: NCI-H460 lung
# HOP-92 NSCLC = system: HOP-92 NSCLC
# NCI-H522 lung = system: NCI-H522 lung
# A549/ATCC NSCLC = system: A549/ATCC NSCLC
# 786-0 renal = system: 786-0 renal
# COLO 205 colon = system: COLO 205 colon
SMILES,growth (NCI-H23 lung),growth (NCI-H226 lung),growth (NCI-H322M lung),growth (HOP-62 NSCLC),growth (NCI-H460 lung),growth (HOP-92 NSCLC),growth (NCI-H522 lung),growth (A549/ATCC NSCLC),growth (786-0 renal),growth (COLO 205 colon)
COc1ccc(-c2nc3sccn3c2/C=C/C(=O)c2cc(OC)c(OC)c(OC)c2)cc1,59.9% (inactive),87.4% (inactive),69.4% (inactive),79.1% (inactive),47% (inactive),-1.77% (active),5.02% (active),60.4% (inactive),78.3% (inactive),79.2% (inactive)
COc1ccc(/C(C)=N/NC(=O)CSc2nc3ccccc3c(=O)n2Cc2ccc(S(N)(=O)=O)cc2)c(OC)c1,101% (inactive),93.9% (inactive),94.8% (inactive),100% (inactive),102% (inactive),112% (inactive),96% (inactive),102% (inactive),105% (inactive),118% (inactive)
O=C1Nc2ccccc2/C1=N/c1nc(-c2ccc(Cl)cc2)cs1,75% (inactive),64.2% (inactive),92.6% (inactive),56% (inactive),67.7% (inactive),51.5% (inactive),50.1% (inactive),49.4% (inactive),75.6% (inactive),63.8% (inactive)
Clc1ccc(C2CC(c3cccc(Nc4ccncc4)c3)=NN2c2ccc(Cl)cc2)cc1 (stereo not given),47.7% (inactive),91.9% (inactive),54.9% (inactive),-44.4% (active),-81% (active),46.3% (inactive),-44% (active),9.48% (active),-71.7% (active),-61.5% (active)
CCN(CC)CCCCCCNc1cc(OC)cc2cccnc12,85.5% (inactive),97.4% (inactive),96% (inactive),92.1% (inactive),32.6% (inactive),85.2% (inactive),5.26% (active),80.3% (inactive),-50.7% (active),-68.9% (active)
CC(c1ccccc1)n1ccnc1CO (stereo not given),96.5% (inactive),100% (inactive),101% (inactive),105% (inactive),104% (inactive),66.5% (inactive),98.8% (inactive),109% (inactive),105% (inactive),106% (inactive)
Cc1ccc(O)c(C(=O)O)c1,100% (inactive),105% (inactive),115% (inactive),99.8% (inactive),103% (inactive),101% (inactive),99% (inactive),103% (inactive),104% (inactive),120% (inactive)
COc1ccc(Cc2nc3cc(OC)c(OC)cc3c(=O)[nH]2)cc1,59.6% (inactive),98% (inactive),167% (inactive),140% (inactive),89.4% (inactive),108% (inactive),52.1% (inactive),-5.67% (active),86.9% (inactive),68.5% (inactive)
Clc1nc(Cl)c2ncn(CCOCCn3cnc4c(Cl)nc(Cl)nc43)c2n1,-78.5% (active),-74.2% (active),-97.1% (active),-71.8% (active),-62.8% (active),-93.2% (active),-85.4% (active),-76.2% (active),-92.9% (active),-65.2% (active)
CCN(CC)CCCC(C)Nc1c2c(nc3ccc(OC)cc13)CCCC2 (stereo not given),87.7% (inactive),97.3% (inactive),90.6% (inactive),87.6% (inactive),92.7% (inactive),84.2% (inactive),112% (inactive),108% (inactive),90.2% (inactive),100% (inactive)
CCCCCCOc1ccc(C(=N)N(CCCC)CCCC)c2ccccc12,-94.6% (active),-70.5% (active),-93.6% (active),-89% (active),-57.7% (active),-81.7% (active),-84.6% (active),-83.1% (active),-94% (active),-79.9% (active)
COc1cc(-c2nc3sccn3c2-c2ccnc(NCCNS(=O)(=O)c3ccc(F)cc3)n2)ccc1F,13% (inactive),3.23% (active),29.7% (inactive),32.3% (inactive),13.6% (inactive),18.8% (inactive),-6.6% (active),5.95% (active),30.9% (inactive),5.45% (active)
CCC(C)N(CCNc1cc(OC)cc2cccnc12)CCC(C)C (stereo not given),71.7% (inactive),88% (inactive),111% (inactive),62.4% (inactive),78.3% (inactive),87.9% (inactive),50% (inactive),61.6% (inactive),95.7% (inactive),68.3% (inactive)

# Source: PubChem BioAssay (NCI)
